# The list is not random: actives were taken first. Their share in the collection is about 19%.
# IL1B secr inh – inhibitors of inflammasome signaling (IL-1 beta secretion); 4.7% of 360,000 active; THP-1 LPS/ATP IL-1B secretion, AlphaLISA, 16 h; active compounds read low; AID 743279; activity change, % at 57.5 µM; in the data active means activity change below about -50%; inconclusive means mostly about -30% to -49%; further: on the % scale 0 is the no-effect control and ±100 the full control effect
#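 Secreted IL-1B measured by AlphaLISA bead assay after 16 h compound exposure of THP-1 cells; compounds (final up to 57.5 uM) added 1 h before LPS (250 ng/mL) and ATP (1.25 mM) stimulation; lower signal means less secretion.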
# DT40 TDP1 CPT – growth inhibition of DT40 Tdp1-/-;hTDP1 cells with camptothecin (screen for TDP1 inhibitors); AID 686979; 12% of 420,000 active; Potency, µM (doses to about 46.2 µM), inactives show top-dose activity change, negative = growth inhibition, hits mostly inhibitors; chicken DT40 Tdp1-/-;hTDP1 cells + 20 nM CPT, ATP luminescence, 48 h; further: potency means the concentration at half of the fitted maximal effect; on the % scale 0 is the no-effect control and ±100 the full control effect; nearly all actives have a fitted effect of over 55% in size
#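 Chicken DT40 Tdp1-/- cells complemented with human TDP1, 400 cells/well, exposed to compounds plus 20 nM camptothecin for at least 48 h at 37 C; viability read as ATP content by CellTiter-Glo luminescence.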
# MCF10A rerep – induces DNA re-replication in MCF 10a normal breast cells; MCF 10A DNA re-replication, Hoechst nuclear intensity, 48 h; Potency, µM (highest dose often 46.1 µM), without a hit: at the highest dose activity, positive = re-replication, hits mostly activators; 2.9% of 350,000 active; further: potency means the concentration at half of the fitted maximal effect; % of control where 0% means no effect; nearly all actives have a fitted effect of over 50% in size
# TDP1 cell noCPT – qHTS for Inhibitors of human tyrosyl-DNA phosphodiesterase 1 (TDP1): qHTS in cells in absence of CPT. DT40 Tdp1-/- hTDP1 cells, no CPT, ATP luminescence, 48 h. Potency, µM (doses to about 46.2 µM), for the others: top-dose activity change, negative = growth inhibition, usual class: inhibitors. 15% of 420,000 active; further: potency means the concentration at half of the fitted maximal effect; on the % scale 0 is the no-effect control and ±100 the full control effect; nearly all actives have a fitted effect of over 55% in size
#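 Compound effects on proliferation are scored in DT40 Tdp1-/-;hTDP1 cells in the absence of CPT. ATP levels (CellTiter-Glo luminescence) are recorded after a ≥48 hr, 37 °C incubation.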
# Chronic BCR inh – blocks chronic active B-cell receptor signaling; AID 493014; 0.05% of 340,000 active; ABC-DLBCL IkBa-CBG/CBR reporter, luminescence ratio, 4 h; Potency, µM (series often up to 46.1 µM), for the others: top-dose activity change, negative = inhibition, hits mostly inhibitors; active means well fitted inhibition curve with a large enough effect in the signal ratio, with a control signal flat, not every such curve was filed as active; inconclusive means small, poorly fitted or top-dose-only effect, or effect the other way, or a change in a side signal; the % refers to the signal ratio;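 further: potency means the concentration at half of the fitted maximal effect; plate controls were basal doxycycline-induced cells for no effect and cells given 10 µM MG132 for full effect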
#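 Doxycycline induced both beetle luciferases in TMD8 lymphoma cells; IKK-driven degradation limits the IkappaBalpha-fused green signal, while red luminescence normalises for cell number and nonspecific effects. Compounds tested up to 46 uM, 4 hrs.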
# SW480 rereplic – inducers of DNA re-replication in SW480 colon cancer cells; SW480 DNA re-replication, Hoechst DNA content imaging, 48 h; Potency, µM (titrated, usually from 46.1 µM), for the others: top-dose re-replication activation, hits mostly activators; 1.8% of 340,000 active; AID 624297; further: potency means the concentration at half of the fitted maximal effect; % of control where 0% means no effect; nearly all actives have a fitted effect of over 55% in size
#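 Per well, 250 cells were exposed to pinned compound for 48 hr. Nuclear DNA was visualised with Hoechst (40 min, 37 C) and total object intensity recorded by fluorescence scanning.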
# An asterisk follows results filed as active; ? = inconclusive; · = no result shown; [ ] = remark or other dose. Unless noted, the call rests on the fitted dose curve; in most records, active means well fitted curve in the direction sought with a large enough effect; inconclusive means small, poorly fitted or top-dose-only effect, or another doubt; inactive means no such curve, though single readings can be large; an effect the other way counts as inactive or inconclusive.
SMILES,IL1B secr inh,DT40 TDP1 CPT,MCF10A rerep,TDP1 cell noCPT,Chronic BCR inh,SW480 rereplic
COc1ccc(-n2nc3c(c2NC(=O)C(C)Oc2ccccc2)CS(=O)C3)cc1 (stereo not drawn),0,15%,-1%,-3%,-1%,-22%
CC(C)N(C(=O)CSc1nnc(-c2ccc3c(c2)OCO3)n1C)C(C)C,11,-3%,3%,-3%,6%,-7%
CSCCC(=O)Nc1nc(-c2ccccn2)cs1,17,16µM*,2%,?,?,?
COc1cccc(-c2cncnc2NCCN2CCOCC2)c1,·,0.82µM*,·,2.9µM*,·,·
COc1ccc(C(=O)c2ccc(Cl)cc2)cc1,0,-12%,1%,?,?,-5%
Cn1c(=O)[nH]c(=O)c2c1nc(SCC(=O)Nc1ccccc1)n2Cc1ccccc1,-15,23µM*,1%,18µM*,?,-7%
CCn1c([N+](=O)[O-])nc2c1c(=O)[nH]c(=O)n2C,-99*,2.3µM*,5.8µM*,1.8µM*,?,8.2µM*
Cc1ccc(N2C(=O)[C@@H]3CSC(c4ccc(C(F)(F)F)cc4)N3C2=O)cc1 (stereo partly drawn),·,0%,·,-20%,·,·
CN[C@H]1C[C@@H](c2ccccc2)N(C(C)=O)C[C@H]1CO,4,?,·,3%,·,·
CCOC(=O)N1CCC(NC(=O)c2cc(C(=O)NC3CCN(Cc4ccccc4)CC3)ccc2CO)CC1,-8,1.8µM*,-3%,-24%,-9%,5%
Clc1ss/c(=N\c2ccccn2)c1Cl,-91*,-13%,3%,-15%,?,-5%
O=C1CC(c2cccc([N+](=O)[O-])c2)c2ccc3ccccc3c2N1 (stereo not drawn),-4,26µM*,7%,?,1%,-2%
COc1ccc(CCNC(=O)Cc2cccc(C(F)(F)F)c2)cc1OC,3,-15%,-3%,?,6%,-6%
CN(C)c1ccc(/C=C2\c3ccccc3-c3ccc(N(C)C)cc32)cc1,·,-4%,·,?,·,·
COc1ccc(C(C)(NC(C)=O)c2nc(-c3cccc(C#N)c3)cs2)cc1 (stereo not drawn),1,15µM*,·,16µM*,·,·
O=C(c1cccs1)N1CCCC(c2ccccc2)C1 (stereo not drawn),-15,0%,19%,18µM*,-1%,0%
C/C(Cl)=C\Cn1c(Nc2ccccc2)nc2c1c(=O)n(C)c(=O)n2C,-6,11µM*,12%,?,?,3%[9.22 µM]
CCOC(=O)c1c(C)[nH]c(C)c1S(=O)(=O)N1CCCC(C(=O)NCc2ccc(N(C)C)cc2)C1 (stereo not drawn),·,?,·,1%,·,·
CCn1c(CSCc2ccc(Cl)cc2)n[nH]c1=S,2,?,-15%,8.2µM*,-22%,?
Cc1ccc(NC(=O)Nc2ccon2)cc1,?,-19%,-3%,-5%,10%,-4%
O=C(CSC1=NCCN1)Nc1ccccc1[N+](=O)[O-],-119*,?,?,21µM*,?,-4%

# Bioassay records as filed in PubChem.
